Screens from PubChem BioAssay.
ELG1 genotox: induces genotoxicity in HEK293T cells with luciferase-tagged ELG1; HEK293T ELG1-luciferase reporter, luminescence, 16 h; AID 504466; 1.3% of 330,000 active; Potency, µM (doses to about 46 µM), most hits filed as activators; note: nearly all actives have a fitted effect of over 60% in size
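Screening used a luciferase reporter fused to human ELG1 in HEK293T cells. Luminescence was read on a CCD plate imager after 16 hr exposure and 30 min ONE-Glo incubation.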
MCF10A rerep: inducers of DNA re-replication in MCF 10A breast cells. 2.9% of 350,000 active. Potency, µM (titrated, usually from 46.1 µM), usual class: activators. MCF 10A DNA re-replication, Hoechst nuclear intensity, 48 h. AID 624296; note: nearly all actives have a fitted effect of over 50% in size
A-T KAP1 phos: candidate therapy for ataxia-telangiectasia | F2112 A-T fibroblasts, KAP-1 phosphorylation AlphaLISA; neocarzinostatin DNA damage 30 min before lysis | 0.19% of 320,000 active | Potency, µM (titrated, usually from 57.5 µM), most hits filed as activators | AID 485349; note: nearly all actives have a fitted effect of over 45% in size
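hTERT-immortalized A-T patient fibroblasts (F2112), 500 cells/well in OPTI-MEM, 1% FBS, got compounds for 60 min, then NCS for 30 min at 37C. Lysates were then assayed for phospho-KAP-1 by AlphaLISA (anti-pKAP1 donor, anti-KAP1 acceptor beads), 6 hr at 25C.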
p53 reactivator: mutant p53 re-activation in reporter cells | H1299 p53-A138V BP100-luciferase reporter, luminescence, 24 h | Potency, µM (titrated, usually from 92.2 µM), hits mostly activators | 0.063% of 320,000 active; note: nearly all actives have a fitted effect of over 45% in size
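p53-null H1299 cells stably carrying temperature-sensitive p53-A138V and a BP100-luciferase reporter were pinned with compounds (4-point, 1:5 series) and held 24 hrs at 37 deg C. Luminescence was read 10 min after detection reagent.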
ELG1 DNA repair: ELG1-dependent DNA repair inhibition; HEK293T ELG1-luciferase reporter, luminescence, 16 h; DNA damage induced by 5-fluorouridine; Potency, µM (highest dose often 46.1 µM), most hits filed as inhibitors; 2.3% of 330,000 active; note: nearly all actives have a fitted effect of over 55% in size
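5-Fluorouridine DNA damage + compound/DMSO, 2,000 cells/well, 16 h, 37 °C/5% CO2. ONE-Glo, 30 min RT, luminescence. Readout = decrease in reporter signal.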
SW480 rereplic: DNA re-replication induction in SW480 cells. SW480 DNA re-replication, Hoechst DNA content imaging, 48 h. Potency, µM (highest dose often 46.1 µM), most hits filed as activators. 1.8% of 340,000 active; note: nearly all actives have a fitted effect of over 55% in size
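DNA re-replication was detected as more nuclei of elevated Hoechst intensity after 48 hr exposure to compound (23 nL pinned per well of 250 cells).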
Of the large screens only hits and unclear results are named; the others gave an inactive call. Sampled rows, rich in hits. Any-hit rate of the full collection: about 7.1%. Calls come from the whole dose curve; as a rule, active = well fitted curve in the direction sought with a large enough effect; inconclusive = small, poorly fitted or top-dose-only effect, or another doubt; inactive = no such curve, though single readings can be large; an effect the other way counts as inactive or inconclusive.

Cc1nn2c(-c3ccc(S(=O)(=O)N4CCN(CCO)CC4)o3)nnc2c2ccccc12	SW480 rereplic 18.4µM
Cc1ccc(C)c(-c2csc(Nc3ncccn3)n2)c1	A-T KAP1 phos 3.16µM, ELG1 DNA repair inconclusive
CC(C)(O)CN(C(=O)c1ccc([N+](=O)[O-])cc1)C1CCCC1	none (no result: ELG1 genotox, A-T KAP1 phos, p53 reactivator, ELG1 DNA repair)
Cc1ccc(S(=O)(=O)N2CCOCC2)cc1C(=O)NC1=NCCS1	none
Cc1ccc(C(=O)NCCNC(=O)c2ccc(F)cc2)cn1	none
COc1ccc(NC(=O)CSC2=C(C#N)C(c3ccco3)C3=C(CCCC3=O)N2)c(OC)c1 (stereo unspecified)	MCF10A rerep inconclusive, SW480 rereplic inconclusive
COc1ccc(/C=C/C(=O)c2ccc(OC)cc2OC)c(OC)c1	ELG1 DNA repair inconclusive, SW480 rereplic inconclusive
O=C(Cn1c(NCCCCl)nc2ccccc21)c1ccccc1	none
Cc1cc(-n2c(SCC(=O)NCc3cccs3)nc3n[nH]c(C)c3c2=N)ccc1Cl	MCF10A rerep inconclusive, ELG1 DNA repair inconclusive
COc1cc2c(cc1NC(=O)CN(C)Cc1cccc(OC)c1OC)oc1ccccc12	MCF10A rerep 7.31µM, ELG1 DNA repair inconclusive, SW480 rereplic inconclusive
Cc1cccn2c(=O)c3cc(C#N)c(=N)n(CCCN4CCOCC4)c3nc12	MCF10A rerep inconclusive, SW480 rereplic 4.1µM (no result: ELG1 genotox, A-T KAP1 phos, p53 reactivator, ELG1 DNA repair)
Nc1nc(N)nc(C2C=CCCC2)n1 (stereo unspecified)	none (no result: ELG1 genotox, A-T KAP1 phos, p53 reactivator, ELG1 DNA repair)
CC(Sc1nnc(CN2CCCC2)n1Cc1ccccc1)C(=O)Nc1ccc(F)cc1 (stereo unspecified)	MCF10A rerep inconclusive
COc1ccc(Br)cc1CN1CCCCCCC1	none
O=C(NCCN1C(=O)S/C(=C\c2ccc(OC(F)F)cc2)C1=O)c1cnccn1	MCF10A rerep 5.8µM, SW480 rereplic 5.8µM
COC(=O)c1c(NC(=O)CSc2ncnc3ccccc23)sc(C)c1C	MCF10A rerep inconclusive (no result: ELG1 genotox, A-T KAP1 phos, p53 reactivator, ELG1 DNA repair)
O=C(CSc1nc2ccc(Nc3nc(N4CCCC4)nc(N4CCCC4)n3)cc2s1)NCc1ccco1	MCF10A rerep 5.8µM, ELG1 DNA repair inconclusive
CCOc1ccc2nc3cc(NCc4ccc(OC)cc4)ccc3c(N)c2c1	MCF10A rerep 15µM, SW480 rereplic inconclusive
Cc1ccc(NC(=O)Nc2nnc(-c3ccncc3)s2)cc1C	MCF10A rerep 16µM
O=C(Nc1ncc2c(n1)CC(c1ccccc1)CC2=O)c1ccco1 (stereo unspecified)	none
O=c1[nH]c2ccccc2nc1/C=C/c1ccc(F)cc1	MCF10A rerep 6.5µM, ELG1 DNA repair inconclusive, SW480 rereplic inconclusive
Clc1ncccc1-c1nnn(-c2ccccc2)n1	ELG1 genotox 6.5µM, ELG1 DNA repair inconclusive
Cc1cc(C)c(OCC(=O)OC(C)C(=O)NCc2ccccc2)c(C)c1 (stereo unspecified)	none
CCOc1ccc(-n2c(SCC(=O)Nc3ccc(Br)cc3)nc3n[nH]c(C)c3c2=N)cc1	MCF10A rerep 14.6µM, SW480 rereplic inconclusive
CC1=C(c2ccccc2)C(O)(c2ccccc2)C(C)C1=O (stereo unspecified)	MCF10A rerep 20.6µM, SW480 rereplic inconclusive (no result: ELG1 genotox, A-T KAP1 phos, p53 reactivator, ELG1 DNA repair)
CC(=O)c1nn(-c2ccc(Cl)cc2)cc1C(=O)c1ccccc1	MCF10A rerep inconclusive (no result: ELG1 genotox, A-T KAP1 phos, p53 reactivator, ELG1 DNA repair)
COc1ccccc1N=C1SC(C(=O)Nc2cccc(Cl)c2Cl)C(N)=C1C(N)=O (stereo unspecified)	MCF10A rerep 12µM, ELG1 DNA repair inconclusive, SW480 rereplic 23µM
O=C(N/N=C/c1c[nH]c2ccccc12)C1CC1c1ccccc1 (stereo unspecified)	none
CCOCCn1c(=NC(=O)CSCC(=O)Nc2cc(C)on2)sc2cc(OC)ccc21	ELG1 DNA repair 15µM
CC1CCc2c(sc3ncnc(N4CCOCC4)c23)C1 (stereo unspecified)	none (no result: ELG1 genotox, A-T KAP1 phos, p53 reactivator, ELG1 DNA repair)
O=C(NN=Cc1ccccc1C(=O)O)c1ccc(NS(=O)(=O)c2cccs2)cc1	none
OC(COc1ccc(OCc2ccccc2)cc1)CN1CCOCC1 (stereo unspecified)	MCF10A rerep 9.2µM, SW480 rereplic inconclusive (no result: A-T KAP1 phos)
CCN(C[C@H]1N[C@@](Cc2ccccc2)(C(=O)OC)[C@H]2C(=O)N(Cc3ccccc3)C(=O)[C@@H]12)C(=O)Nc1ccc(Cl)cc1	MCF10A rerep inconclusive, SW480 rereplic 18.4µM
COC(=O)c1c(C)[nH]c(-c2csc(N)n2)c1C	ELG1 genotox inconclusive, MCF10A rerep inconclusive, SW480 rereplic 15µM
Cc1cccc(C)c1NC(=O)CN(C)C(=O)c1ccc2c(=O)n3c(nc2c1)CCC3	none
Cc1cc(OCC(=O)Nc2ccccc2F)nc(C(C)C)n1	none
O=C(Nc1ccc2c(c1)OCCO2)c1cccc(Cl)c1Cl	ELG1 genotox 2.59µM, p53 reactivator inconclusive, ELG1 DNA repair inconclusive
CC1CCN(C(=O)COC(=O)C2CCN(S(=O)(=O)c3c(Cl)cccc3Cl)CC2)CC1	none
Cc1ccc(CNc2ccc3c(c2)OCO3)cc1	MCF10A rerep 23.1µM, SW480 rereplic 23.1µM (no result: ELG1 genotox, A-T KAP1 phos, p53 reactivator, ELG1 DNA repair)
O=C(/C(=C/c1ccc(Cl)cc1)c1nc2ccccc2[nH]1)c1cccs1	ELG1 genotox inconclusive, MCF10A rerep 5.17µM, A-T KAP1 phos 3.55µM, ELG1 DNA repair 7.31µM, SW480 rereplic inconclusive
COc1ccc(S(=O)(=O)N2CCOCC2)cc1NC(=O)C1COc2ccccc2O1 (stereo unspecified)	ELG1 DNA repair 10.3µM
CCc1nc(C)c(-c2ccccc2)c(=O)[nH]1	MCF10A rerep inconclusive, SW480 rereplic 18.4µM
COc1cccc(C(=O)Nc2nnc(C(C)C)s2)c1	ELG1 genotox 3.7µM, p53 reactivator inconclusive, ELG1 DNA repair inconclusive (no result: A-T KAP1 phos)
CCCn1c(=N)c(C#N)cc2c(=O)n3ccccc3nc21	SW480 rereplic inconclusive
COC(=O)c1c(-c2ccc(N(C)C)cc2)sc2ccc(OC)cc12	ELG1 genotox inconclusive, MCF10A rerep inconclusive, A-T KAP1 phos 25µM, ELG1 DNA repair inconclusive, SW480 rereplic 15µM
COCC(C)n1c(C)cc(C(=O)COc2ccc(N(C)S(=O)(=O)c3ccc(NC(C)=O)cc3)cc2)c1C (stereo unspecified)	MCF10A rerep inconclusive, ELG1 DNA repair 4.1µM
CC1=C(C(=O)Nc2cc(C(=O)N3CCN(c4cccc(C)c4C)CC3)ccc2C)SCCO1	ELG1 DNA repair 18.3µM
Cc1nn(Cc2ccccc2)c(C)c1NC(=O)c1cc2nc(-c3ccco3)cc(C(F)(F)F)n2n1	ELG1 DNA repair inconclusive
